# Experimental data taken from PubChem BioAssay (NCATS).
# A number with no mark means an inactive call. Results filed as inconclusive are left out. A call without a number means that no potency is given here. Active and inactive are the calls of the source. Unless noted, the call rests on the fitted dose curve; in most records, active means well fitted curve in the direction sought with a large enough effect; inconclusive means small, poorly fitted or top-dose-only effect, or another doubt; inactive means no such curve, though single readings can be large; an effect the other way counts as inactive or inconclusive.
# How the values were obtained:
# [1] = target: DNA repair nuclease/redox regulator APEX1 (Homo sapiens) (UniProt P27695); test: qHTS Validation Assay for Inhibitors of the Human Apurinic/apyrimidinic Endonuclease 1 (APE1) (AID 1705;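 further: TAMRA fluorescence gain over two minutes as APE1 cuts a quenched THF abasic duplex; series mostly up to about 57 µM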)
# Outline: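 Read-out: TAMRA fluorescence (525 nm ex, 598 nm em) from cleavage of a quenched THF abasic-site duplex, 50 nM final; activity taken as intensity change between third and first of three reads 60 s apart.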
# [2] = Counterscreen for APE1 Inhibitors: Fluorescent Dye Displacement Validation Assay (AID 1707)
# Outline: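 Assay buffer: Tris-HCl pH7.5 with 50mM NaCl, 2 mM MgCl2, 0.01% Tween-20. Dye 250 nM, duplex 50 nM final. Readout: decrease in ThO endpoint fluorescence, 480 nm excitation, 540 nm emission.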
# [3] = target: Endonuclease 4 (Escherichia coli (strain K12)) (UniProt P0A6C1); test: Counterscreen for APE1 Inhibitors: qHTS Validation Assay for Inhibitors of Endonuclease IV (AID 1708)
# Outline: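 qHTS concentration-response format; LOPAC1280 tested under APE1-screen conditions. 2 nM enzyme, 15 min compound preincubation at RT, then 50 nM TAMRA/BHQ-2 abasic substrate; kinetic fluorescence read, three reads at 60 s intervals.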
# [4] = qHTS for differential inhibitors of proliferation of Plasmodium falciparum line 7G8 (AID 1815);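 further: potency means the concentration at half of the fitted maximal effect; parasite growth measured after three days of incubation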
# [5] = qHTS for differential inhibitors of proliferation of Plasmodium falciparum line GB4 (AID 1816); conditions: Potency: Plasmodium falciparum GB4 proliferation inhibition;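 further: potency means the concentration at half of the fitted maximal effect; parasite growth measured after 72 h incubation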
# [6] = qHTS for differential inhibitors of proliferation of Plasmodium falciparum line 3D7 (AID 1876); further: potency means the concentration at half of the fitted maximal effect
# [7] = qHTS for differential inhibitors of proliferation of Plasmodium falciparum line W2 (AID 1883); conditions: Potency: Plasmodium falciparum W2 proliferation inhibition;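 further: potency means the concentration at half of the fitted maximal effect; parasites grown with compound for 72 h before lysis and staining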
# [8] = target: Ferritin light chain (Equus caballus) (UniProt P02791); test: qHTS Validation Assay for Identification of Novel General Anesthetics (AID 2323); further: series mostly up to about 77 µM
# Outline: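 10 uM horse-spleen apoferritin + 1-AMA (50% saturated, PBS); cpd pin-transferred, 10 min RT. Ex 380/Em 535 nm endpoint. Activity normalized between free 1-AMA and 1-AMA/apoferritin; 4-parameter Hill fit of concentration-response.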
# [9] = target: ATP-dependent DNA helicase Q1 (Homo sapiens) (UniProt P46063); test: qHTS Validation Assay for Inhibitors of RecQ-Like Dna Helicase 1 (RECQ1) (AID 2353)
# Outline: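 50 nM RECQ1T1 preincubated 15 min with compound in Tris pH 8.0 buffer with MgCl2, DTT, Tween-20 and 2.5 ug/ml poly(dI-dC); started with 200 nM TAMRA/BHQ-2 forked duplex and 2 mM ATP. Unwinding read as fluorescence (525/598 nm), two reads 2 h apart.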
# [10] = target: RecQ-like DNA helicase BLM (Homo sapiens) (UniProt P54132); test: qHTS Validation Assay for Inhibitors of Bloom's syndrome helicase (BLM) (AID 2364)
# Outline: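 Forked 20-bp duplex substrate (200 nM, TAMRA/BHQ-2) plus 2 mM ATP added after 15 min compound preincubation with 50 nM enzyme, pH 8.0, poly(dI-dC) 2.5 ug/ml. Strand separation followed by fluorescence (525/598 nm) over 2 h, normalized to enzyme-free and DMSO controls.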
# [11] = Validation screen for small molecules that induce DNA re-replication in MCF 10A normal breast cells (AID 463097); further: nearly all actives have a fitted effect of over 60% in size
# Outline: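 250 MCF 10A cells/well; compound pin-transferred; 48 hr, 37 C, 5% CO2; Hoechst 40 min; imaged 405/500-530 nm. Hits = more high-intensity nuclei.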
# [12] = Quantitative high throughput screen for delayed death inhibitors of the malarial parasite plastid, 48 hour incubation (AID 488752); further: nearly all actives have a fitted effect of over 65% in size
# Outline: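 Readout is firefly luciferase luminescence from a reporter integrated into the parasite genome, with lower signal taken as inhibited growth. Infected red cells (0.1% parasitemia, 2% hematocrit final) are cultured with compound for one 48 h cycle at 37 C.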
# [13] = target: M-phase phosphoprotein 8 (Homo sapiens) (UniProt Q99549); test: qHTS Validation Assay for Inhibitors for MPP8 Chromodomain Interactions with Methylated Histone Tails (AID 488949);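 further: AlphaScreen signal from MPP8 chromodomain bound to biotinylated H3K9me3 peptide; top concentration of the series differs between compounds; nearly all actives have a fitted effect of over 55% in size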
# Outline: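 AlphaScreen read-out: streptavidin donor and nickel chelate acceptor beads (final 10 ug/mL), 30 min in the dark at RT. Complex of 50 nM MPP8 and 50 nM b-H3(1-18)K9me3 peptide had been exposed to compounds for 30 min beforehand.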
# [14] = target: Transient receptor potential cation channel subfamily V member 1 (Homo sapiens) (UniProt Q8NER1); test: HTS Assay for Compounds that Act as Enhancers of the Vanilloid Receptor 1 (AID 488979)
# Outline: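 Calcium influx kinetics via Fluo-8 (480/520 nm) in TRPV1-expressing cells, 2000/well cultured overnight at 35.5C. Compound-alone read 3 min (agonist phase), followed by EC20 capsaicin challenge for 2 min (enhancer phase).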
# [15] = target: Thyrotropin receptor (Homo sapiens) (UniProt P16473); test: qHTS Assay for Antagonists of the Thyroid Stimulating Hormone Receptor (AID 488980); further: series mostly up to about 58 µM
# Outline: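 TSHR-HEK293 cells; 70 uM RO 20-1724 PDE inhibitor; compound + EC80 TSH (4 nM final); anti-cAMP cryptate antibody/cAMP-d2 in lysis buffer, 30 min RT; HTRF 665/620 nm read.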
# [16] = target: Thyrotropin-releasing hormone receptor (Homo sapiens) (UniProt P34981); test: qHTS for Small Molecule Agonists and Allosteric Enhancers of Human TRH Receptor: Validation Screen for Agonists (AID 493127;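 active means calcium activation more than 3 SD above the typical response in the agonist read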;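 further: intracellular calcium rise by fluo-8 fluorescence before TRH EC20 addition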); conditions: TRH receptor agonist cell assay; at 2 µM; hits give high values
# Outline: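 Cells 2000/well, 10% FCS, 18 h 33.5C/5% CO2 → fluo-8 Ca dye, RT 30 min–1.5 h → FDSS baseline 10 × 1 s → compound added → 230 cycles (1 s/cycle) agonist mode. TRH controls.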
# [17] = target: Galactokinase (Homo sapiens) (UniProt P51570); test: qHTS Validation Assay for Inhibitors of Human Galactokinase (GALK) (AID 493189)
# Outline: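 Luminescence from leftover ATP (Kinase-Glo Plus, 10 min) served as read-out after a 1 h room-temperature reaction of 5 nM GALK, 100 uM galactose and 35 uM ATP at pH8.0.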
# [18] = Validation screen for small molecules that induce DNA re-replication in SW480 colon adenocarcinoma cells (AID 504364)
# Outline: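 250 cells/well; compound pinned in; 48 hr, 37 C, 5% CO2; Hoechst added, 40 min; nuclear fluorescence imaged, 405 ex / 500-530 em; re-replication scored as increase in high-intensity nuclei.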
# Sequence of ATP-dependent DNA helicase Q1 (Homo sapiens) (P46063 whole entry, looked up): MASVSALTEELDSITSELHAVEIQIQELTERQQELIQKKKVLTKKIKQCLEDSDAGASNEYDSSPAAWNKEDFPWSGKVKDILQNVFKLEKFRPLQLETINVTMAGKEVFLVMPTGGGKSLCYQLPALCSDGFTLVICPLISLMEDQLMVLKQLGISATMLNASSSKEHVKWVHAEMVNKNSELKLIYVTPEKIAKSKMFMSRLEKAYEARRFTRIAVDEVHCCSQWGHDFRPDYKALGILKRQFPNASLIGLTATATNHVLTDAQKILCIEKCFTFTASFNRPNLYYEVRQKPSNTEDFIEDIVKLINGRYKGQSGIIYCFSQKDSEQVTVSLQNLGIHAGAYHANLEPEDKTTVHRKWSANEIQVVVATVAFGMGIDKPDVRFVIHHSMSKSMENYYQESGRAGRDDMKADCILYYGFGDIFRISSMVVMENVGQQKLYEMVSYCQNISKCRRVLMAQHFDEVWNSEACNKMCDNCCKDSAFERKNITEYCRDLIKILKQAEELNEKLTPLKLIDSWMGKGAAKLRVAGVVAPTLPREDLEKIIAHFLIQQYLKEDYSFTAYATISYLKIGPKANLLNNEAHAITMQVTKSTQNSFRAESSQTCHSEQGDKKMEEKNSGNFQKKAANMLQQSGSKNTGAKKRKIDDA
# Sequence of Ferritin light chain (Equus caballus) (P02791 2-175 limits assumed): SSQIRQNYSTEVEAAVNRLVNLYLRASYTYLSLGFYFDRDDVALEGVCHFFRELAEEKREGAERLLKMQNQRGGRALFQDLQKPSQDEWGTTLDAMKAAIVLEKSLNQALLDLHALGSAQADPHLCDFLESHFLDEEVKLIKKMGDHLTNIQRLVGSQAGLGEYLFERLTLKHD
# Sequence of Transient receptor potential cation channel subfamily V member 1 (Homo sapiens) (Q8NER1 whole entry, looked up): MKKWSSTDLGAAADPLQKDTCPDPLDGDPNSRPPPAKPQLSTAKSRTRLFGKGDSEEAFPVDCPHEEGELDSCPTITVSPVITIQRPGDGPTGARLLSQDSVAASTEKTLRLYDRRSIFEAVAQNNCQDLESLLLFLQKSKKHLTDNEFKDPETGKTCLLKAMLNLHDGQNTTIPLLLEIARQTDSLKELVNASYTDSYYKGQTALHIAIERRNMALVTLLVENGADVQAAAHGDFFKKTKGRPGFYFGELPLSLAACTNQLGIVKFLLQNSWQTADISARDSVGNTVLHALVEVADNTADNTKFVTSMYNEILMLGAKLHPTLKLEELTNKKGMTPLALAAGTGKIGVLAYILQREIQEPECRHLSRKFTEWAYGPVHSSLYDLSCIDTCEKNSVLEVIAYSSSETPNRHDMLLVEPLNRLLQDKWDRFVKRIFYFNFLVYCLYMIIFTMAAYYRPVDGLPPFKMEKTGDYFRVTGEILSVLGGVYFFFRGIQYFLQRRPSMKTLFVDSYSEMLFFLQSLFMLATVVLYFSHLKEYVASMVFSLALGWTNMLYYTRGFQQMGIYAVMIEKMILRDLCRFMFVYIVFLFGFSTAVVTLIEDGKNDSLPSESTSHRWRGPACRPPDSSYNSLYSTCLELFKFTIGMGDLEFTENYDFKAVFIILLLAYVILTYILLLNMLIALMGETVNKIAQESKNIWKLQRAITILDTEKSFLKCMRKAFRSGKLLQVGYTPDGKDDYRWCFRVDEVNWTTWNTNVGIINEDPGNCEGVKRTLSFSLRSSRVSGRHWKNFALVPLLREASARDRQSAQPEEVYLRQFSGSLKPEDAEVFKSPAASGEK
# Sequence of M-phase phosphoprotein 8 (Homo sapiens) (Q99549 whole entry, looked up): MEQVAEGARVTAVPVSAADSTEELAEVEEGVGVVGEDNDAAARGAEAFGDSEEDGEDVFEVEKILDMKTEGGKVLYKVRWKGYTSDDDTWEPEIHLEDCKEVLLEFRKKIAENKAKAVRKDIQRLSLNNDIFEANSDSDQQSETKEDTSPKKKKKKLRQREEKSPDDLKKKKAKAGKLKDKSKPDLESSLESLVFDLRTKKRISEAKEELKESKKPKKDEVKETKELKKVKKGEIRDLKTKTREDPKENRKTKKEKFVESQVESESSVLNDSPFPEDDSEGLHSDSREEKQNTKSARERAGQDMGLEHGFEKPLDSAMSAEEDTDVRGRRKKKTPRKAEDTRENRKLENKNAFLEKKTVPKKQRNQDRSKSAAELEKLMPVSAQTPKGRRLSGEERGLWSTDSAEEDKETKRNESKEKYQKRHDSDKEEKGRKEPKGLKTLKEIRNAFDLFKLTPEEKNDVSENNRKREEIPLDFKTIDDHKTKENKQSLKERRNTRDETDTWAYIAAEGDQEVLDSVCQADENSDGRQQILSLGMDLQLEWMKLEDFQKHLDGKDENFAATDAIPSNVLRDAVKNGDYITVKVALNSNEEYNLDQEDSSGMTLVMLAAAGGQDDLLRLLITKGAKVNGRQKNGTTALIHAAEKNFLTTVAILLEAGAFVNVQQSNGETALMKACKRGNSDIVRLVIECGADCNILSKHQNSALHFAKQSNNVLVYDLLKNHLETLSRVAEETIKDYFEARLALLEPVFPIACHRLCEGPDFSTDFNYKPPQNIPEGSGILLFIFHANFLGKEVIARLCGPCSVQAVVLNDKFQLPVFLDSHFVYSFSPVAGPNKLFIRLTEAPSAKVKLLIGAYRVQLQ
# Sequence of Thyrotropin-releasing hormone receptor (Homo sapiens) (P34981 whole entry, looked up): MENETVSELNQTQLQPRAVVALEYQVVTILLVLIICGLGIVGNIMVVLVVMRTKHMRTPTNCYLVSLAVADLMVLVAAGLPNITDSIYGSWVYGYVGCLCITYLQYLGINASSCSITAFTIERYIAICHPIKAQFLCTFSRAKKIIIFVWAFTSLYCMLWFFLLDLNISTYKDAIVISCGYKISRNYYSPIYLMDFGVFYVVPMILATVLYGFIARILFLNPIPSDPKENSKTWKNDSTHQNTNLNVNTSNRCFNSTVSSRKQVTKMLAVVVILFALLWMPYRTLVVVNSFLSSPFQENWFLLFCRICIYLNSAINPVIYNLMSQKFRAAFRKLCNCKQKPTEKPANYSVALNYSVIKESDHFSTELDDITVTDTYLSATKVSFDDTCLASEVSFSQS
# Sequence of Galactokinase (Homo sapiens) (P51570 whole entry, looked up): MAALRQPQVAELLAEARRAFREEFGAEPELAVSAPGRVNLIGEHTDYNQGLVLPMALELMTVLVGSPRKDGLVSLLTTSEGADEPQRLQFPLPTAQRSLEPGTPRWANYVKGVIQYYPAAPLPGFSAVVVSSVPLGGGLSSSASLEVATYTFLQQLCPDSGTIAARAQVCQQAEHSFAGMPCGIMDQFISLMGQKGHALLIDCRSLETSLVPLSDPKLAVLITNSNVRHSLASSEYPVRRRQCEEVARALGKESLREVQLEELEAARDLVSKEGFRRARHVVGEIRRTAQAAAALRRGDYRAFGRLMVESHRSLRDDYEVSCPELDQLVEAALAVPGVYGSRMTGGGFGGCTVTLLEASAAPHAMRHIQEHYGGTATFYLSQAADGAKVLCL
# Sequence of Thyrotropin receptor (Homo sapiens) (P16473 whole entry, looked up): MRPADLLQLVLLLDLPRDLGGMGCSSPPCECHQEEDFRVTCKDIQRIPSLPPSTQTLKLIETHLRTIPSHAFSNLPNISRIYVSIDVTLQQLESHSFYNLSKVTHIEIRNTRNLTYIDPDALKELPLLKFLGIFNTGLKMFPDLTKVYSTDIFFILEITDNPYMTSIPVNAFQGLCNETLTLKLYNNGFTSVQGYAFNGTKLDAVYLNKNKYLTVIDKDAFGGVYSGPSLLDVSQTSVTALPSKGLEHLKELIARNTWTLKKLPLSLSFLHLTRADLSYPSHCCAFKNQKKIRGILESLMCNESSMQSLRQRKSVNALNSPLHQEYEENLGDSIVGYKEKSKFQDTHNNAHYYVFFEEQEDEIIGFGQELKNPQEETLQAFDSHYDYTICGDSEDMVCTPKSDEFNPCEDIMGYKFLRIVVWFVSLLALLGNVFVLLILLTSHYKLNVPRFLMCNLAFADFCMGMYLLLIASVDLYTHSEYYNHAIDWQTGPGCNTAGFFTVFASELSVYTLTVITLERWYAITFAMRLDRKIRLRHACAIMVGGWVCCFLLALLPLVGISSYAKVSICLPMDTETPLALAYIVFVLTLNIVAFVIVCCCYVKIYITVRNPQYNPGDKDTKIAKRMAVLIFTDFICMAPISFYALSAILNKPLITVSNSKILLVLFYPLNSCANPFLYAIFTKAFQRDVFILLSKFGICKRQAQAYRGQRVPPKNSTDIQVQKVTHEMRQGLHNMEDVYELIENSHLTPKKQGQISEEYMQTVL
# Sequence of DNA repair nuclease/redox regulator APEX1 (Homo sapiens) (P27695 whole entry, looked up): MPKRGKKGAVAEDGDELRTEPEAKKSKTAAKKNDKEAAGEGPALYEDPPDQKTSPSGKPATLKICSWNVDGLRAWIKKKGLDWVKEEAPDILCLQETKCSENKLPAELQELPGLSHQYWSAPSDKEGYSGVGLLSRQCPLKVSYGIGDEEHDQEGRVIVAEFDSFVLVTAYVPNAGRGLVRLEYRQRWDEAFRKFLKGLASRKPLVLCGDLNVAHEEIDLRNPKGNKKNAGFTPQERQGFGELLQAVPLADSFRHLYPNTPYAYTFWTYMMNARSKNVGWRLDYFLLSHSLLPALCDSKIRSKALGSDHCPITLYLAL
smiles,measurement,setting,value
CCCCN1CCC(COC(=O)c2cc(Cl)c(N)c3c2OCCO3)CC1,Potency,[1],inactive
same,outcome,[2],inactive
same,Potency,[3],inactive
same,Potency,[4],10 µM (active)
same,Potency,[5],12.6 µM (active)
same,Potency,[6],8.91 µM (active)
same,Potency,[7],7.08 µM (active)
same,outcome,[8],inactive
same,outcome,[9],inactive
same,Potency,[10],inactive
same,Potency,[11],inactive
same,Potency,[12],inactive
same,Potency,[13],inactive
same,outcome,[14],inactive
same,outcome,[15],inactive
same,activation,[16],1.19%
same,outcome,[17],inactive
same,Potency,[18],inactive
